In the supplement of paper PMC7411054:

Experiments:
Settings in all cases: treatment time: 24 h
A549-ACTB-RAB5A [1] = test: lowest phenotypically active concentration; higher = less potent
Procedure, shortened: (§1)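 The reporter lines, fifteen in total and built by gene editing in A549, HepG2 and WPMY1 cells, used BFP for segmentation alongside GFP and RFP/FusionRed markers. Each was treated at 0.3, 1, 3 or 9 µM for 24 h in four wells and then imaged live, with live-cell features normalised to solvent control wells. Deviation meant ≥3 of 4 wells beyond the 95th percentile of control Euclidean distances; reproducibility meant a median replicate Pearson correlation above the 95th percentile of non-replicates. Only conditions meeting both were scored as phenotypically active.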

A549-GM130-SQSTM1 [2] = test: as above
Procedure, shortened: as §1

A549-TUBA1B-RELA [3] = test: as above
Procedure, shortened: as §1

HepG2-ACTB-RAB5A [4] = test: as above
Procedure, shortened: as §1

WPMY1-CANX-COX4 [5] = test: as above
Procedure, shortened: as §1

A549-ACTB-RAB5A [6] = test: phenotypically active (imaging signature differs from DMSO and reproducible) at any of 0.3-9 uM (binary (1 = active, 0 = inactive)); higher = active
Procedure, shortened: as §1

A549-CANX-COX4 = test: as above
Procedure, shortened: as §1

A549-GM130-SQSTM1 [7] = test: as above
Procedure, shortened: as §1

A549-TP53BP1-CLTA = test: as above
Procedure, shortened: as §1

A549-TUBA1B-RELA [8] = test: as above
Procedure, shortened: as §1

HepG2-ACTB-RAB5A [9] = test: as above
Procedure, shortened: as §1

HepG2-CANX-COX4 = test: as above
Procedure, shortened: as §1

HepG2-GM130-SQSTM1 = test: as above
Procedure, shortened: as §1

HepG2-TP53BP1-CLTA = test: as above
Procedure, shortened: as §1

HepG2-TUBA1B-RELA = test: as above
Procedure, shortened: as §1

WPMY1-ACTB-RAB5A = test: as above
Procedure, shortened: as §1

WPMY1-CANX-COX4 [10] = test: as above
Procedure, shortened: as §1

WPMY1-GM130-SQSTM1 = test: as above
Procedure, shortened: as §1

WPMY1-TP53BP1-CLTA = test: as above
Procedure, shortened: as §1

WPMY1-TUBA1B-RELA = test: as above
Procedure, shortened: as §1

Compound	lowest phenotypically active concentration (A549-ACTB-RAB5A [1]) [µM]	lowest phenotypically active concentration (A549-GM130-SQSTM1 [2]) [µM]	lowest phenotypically active concentration (A549-TUBA1B-RELA [3]) [µM]	lowest phenotypically active concentration (HepG2-ACTB-RAB5A [4]) [µM]	lowest phenotypically active concentration (WPMY1-CANX-COX4 [5]) [µM]	phenotypically active (A549-ACTB-RAB5A [6])	phenotypically active (A549-CANX-COX4)	phenotypically active (A549-GM130-SQSTM1 [7])	phenotypically active (A549-TP53BP1-CLTA)	phenotypically active (A549-TUBA1B-RELA [8])	phenotypically active (HepG2-ACTB-RAB5A [9])	phenotypically active (HepG2-CANX-COX4)	phenotypically active (HepG2-GM130-SQSTM1)	phenotypically active (HepG2-TP53BP1-CLTA)	phenotypically active (HepG2-TUBA1B-RELA)	phenotypically active (WPMY1-ACTB-RAB5A)	phenotypically active (WPMY1-CANX-COX4 [10])	phenotypically active (WPMY1-GM130-SQSTM1)	phenotypically active (WPMY1-TP53BP1-CLTA)	phenotypically active (WPMY1-TUBA1B-RELA)
COc1cc2c(N3CCN(C(=O)Nc4ccc(OC(C)C)cc4)CC3)ncnc2cc1OCCCN1CCCCC1 [tandutinib]	9	3	9	9	9	1 (active)	1 (active)	1 (active)	1 (active)	1 (active)	1 (active)	1 (active)	1 (active)	1 (active)	1 (active)	1 (active)	1 (active)	1 (active)	0 (inactive)	1 (active)
O=C1N=C(NCc2cccs2)S/C1=C\c1ccc2ncccc2c1	3	1	3		3	1 (active)	1 (active)	1 (active)	1 (active)	1 (active)	0 (inactive)	1 (active)	1 (active)	1 (active)	1 (active)	1 (active)	1 (active)	1 (active)	1 (active)	1 (active)
O=C(O)[C@]1(Cc2cccc(Nc3nccs3)n2)CC[C@@H](Oc2cccc(Cl)c2F)CC1	≤ 0.3	≤ 0.3	1	≤ 0.3	1	1 (active)	1 (active)	1 (active)	1 (active)	1 (active)	1 (active)	1 (active)	1 (active)	1 (active)	1 (active)	1 (active)	1 (active)	0 (inactive)	1 (active)	1 (active)
